Assay outcomes from PubChem.
697 NFkB inh: lowers PMA/ionomycin-induced NF-kB signal in 697 B cells | inhibition, % at 4 µM | 330,000 tested, 0.33% active | 697 B-cell NF-kB luciferase reporter, 16 h; in the data active means inhibition above about 35%
Gli-Sufu block: Gli-Sufu pathway antagonism; Sufu-KO-LIGHT fibroblasts, Gli luciferase reporter luminescence; inhibition, % at 5 µM; 340,000 tested, 0.74% active; AID 588413;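 active means inhibition above about 55%, limit read from the data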
aSyn UTR inh: 5' untranslated region of α-synuclein, MLPCN primary screen. inhibition, % (tested at 7.5 µM). 300,000 tested, 0.82% active. alpha-synuclein 5'UTR reporter, inhibitor activity; in the data active means inhibition above about 60%; inconclusive means no clear call, values can overlap the other calls;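 further: H4 neuroglioblastoma cells stably carrying SNCA 5'UTR luciferase fusion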
Mdm2 MdmX PPI: human Mdm2/MdmX binding inhibition; O15151+Q00987; inhibition, % at 8 µM; SaOS-2 split-luciferase Mdm2/MdmX complementation, luminescence; AID 485346; 330,000 tested, 3% active;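 active means inhibition of at least 50% at 8 µM in the primary screen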
Target sequence (O15151 whole entry, looked up): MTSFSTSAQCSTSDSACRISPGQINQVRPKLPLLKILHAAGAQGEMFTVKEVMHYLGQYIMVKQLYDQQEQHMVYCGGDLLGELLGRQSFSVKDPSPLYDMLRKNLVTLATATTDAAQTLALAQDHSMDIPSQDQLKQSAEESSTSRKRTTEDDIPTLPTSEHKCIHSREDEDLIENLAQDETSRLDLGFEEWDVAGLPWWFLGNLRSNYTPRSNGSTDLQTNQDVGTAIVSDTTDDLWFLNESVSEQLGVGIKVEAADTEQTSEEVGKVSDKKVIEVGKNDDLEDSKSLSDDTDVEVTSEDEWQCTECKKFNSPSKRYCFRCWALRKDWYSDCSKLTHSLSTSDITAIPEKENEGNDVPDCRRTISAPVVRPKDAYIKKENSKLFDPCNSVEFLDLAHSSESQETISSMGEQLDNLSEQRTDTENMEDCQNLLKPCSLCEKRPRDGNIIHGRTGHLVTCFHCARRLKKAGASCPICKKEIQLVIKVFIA
Target sequence (Q00987 whole entry, looked up): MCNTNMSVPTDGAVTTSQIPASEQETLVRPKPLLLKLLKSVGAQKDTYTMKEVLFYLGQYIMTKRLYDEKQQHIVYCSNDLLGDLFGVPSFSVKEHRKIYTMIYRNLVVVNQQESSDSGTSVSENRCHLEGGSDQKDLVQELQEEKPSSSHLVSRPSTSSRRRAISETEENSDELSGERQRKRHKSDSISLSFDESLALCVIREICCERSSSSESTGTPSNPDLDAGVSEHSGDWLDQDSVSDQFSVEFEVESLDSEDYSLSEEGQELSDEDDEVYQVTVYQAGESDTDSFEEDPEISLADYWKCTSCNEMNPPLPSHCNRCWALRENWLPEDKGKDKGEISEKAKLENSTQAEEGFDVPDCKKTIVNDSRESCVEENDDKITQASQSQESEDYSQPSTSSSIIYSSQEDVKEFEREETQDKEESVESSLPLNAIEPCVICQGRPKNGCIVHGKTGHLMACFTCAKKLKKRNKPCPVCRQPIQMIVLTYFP
Jurkat NFkB inh: inhibitors of the PMA/ionomycin-induced NF-kB reporter in Jurkat cells; PMA/ionomycin-induced NF-kB luciferase reporter, luminescence; inhibition, % at 4 µM; 330,000 tested, 0.53% active; AID 435003; in the data active means inhibition above about 50%
CSC inhib: cancer stem cell inhibition. cancer stem cell-like cells viability, luminescence. inhibition, % at 7.5 µM. 300,000 tested, 1.1% active. AID 2717; in the data active means inhibition above about 75%; inconclusive means no clear call, values can overlap the other calls; tested in HMLE shEcad cells
Mdm2-MdmX conf: confirmation of human Mdm2/MdmX interaction inhibitors; shares compounds with Mdm2 MdmX PPI; Mdm2-MdmX binding, luminescent assay; inhibition, % at 8 µM; 10,000 tested, 55% active; in the data active means inhibition above about 40%
Full FLuc ctr: inhibits full-length luciferase, flagging false Mdm2/MdmX hits. shares compounds with Mdm2 MdmX PPI. SaOS-2 full-length luciferase counterscreen, luminescence. inhibition, % at 8 µM. 6,200 tested, 77% active;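 active means mean inhibition at 8 µM reaching about 37%, which flags the compound as non-specific, limit read from the data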;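 further: p53-null SaOS-2 cells with luciferase driven by a doxycycline-inducible promoter; compound on cells about two nights before reading with doxycycline added after day one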
Large screens that a line does not name were inactive (follow-up assays come after a bar, where shown). Shown are actives, neighbours in structure and some others; about 4.5% of the full set was active somewhere.

O=C(CN1C(=O)/C(=C/c2ccccc2)SC1=S)N1CCN(CCc2ccccn2)CC1	Mdm2 MdmX PPI 83.8 | Mdm2-MdmX conf 54.0 | Full FLuc ctr inactive
Cc1cc(C(=O)N/N=C/c2ccc(Cl)c([N+](=O)[O-])c2)c(C)n1-c1ccc(F)cc1	Mdm2 MdmX PPI 96 | Mdm2-MdmX conf 83 | Full FLuc ctr 45
CCn1c2ccccc2c2cc(CNCc3ccc(OC)cc3OC)ccc21	aSyn UTR inh 63, Mdm2 MdmX PPI 100 | Mdm2-MdmX conf 60 | Full FLuc ctr 54
CC[C@H]1c2[nH]c3ccccc3c2C[C@@H]2C(=O)N(c3ccc(F)cc3)C(=O)N21	none
CCn1cc(C(=O)NC(C)C)c(=O)c2cc(F)c(N3CCN(C(=O)c4ccco4)CC3)cc21	none
CN(C)CCOc1ccc(-c2c(-c3ccccc3)sc3ccccc23)cc1	Mdm2 MdmX PPI 100, CSC inhib 142 (no result: aSyn UTR inh) | Mdm2-MdmX conf inactive
CC(NC(=O)CNC(=O)c1ccc2c(c1)OCO2)c1ccc(S(N)(=O)=O)cc1 (stereo not drawn)	none (no result: aSyn UTR inh, CSC inhib)
COc1ccc2c(C(=O)NCc3ccc4c(c3)OCO4)c(-c3ccc(S(C)(=O)=O)cc3)sc2c1	Mdm2 MdmX PPI 84 (no result: aSyn UTR inh, CSC inhib) | Mdm2-MdmX conf inactive
C=CCn1c(O)c(N=NC(=S)Nc2cccc(OC)c2)c2ccccc21	Mdm2 MdmX PPI 58.3 | Mdm2-MdmX conf 40.0 | Full FLuc ctr 48.2
CCOC(=O)c1ccc(NC(=O)CSc2nc(N3CCOCC3)nc(N3CCOCC3)n2)cc1	Mdm2 MdmX PPI 74 | Mdm2-MdmX conf inactive
c1ccc(/N=C2\N=C(Nc3ccccn3)c3ccccc32)nc1	aSyn UTR inh inconclusive, Mdm2 MdmX PPI 72 | Mdm2-MdmX conf inactive
CC(=O)NC1C(=O)N(Cc2ccccc2)c2ccc(Br)cc21 (stereo not drawn)	Mdm2 MdmX PPI 75 | Mdm2-MdmX conf 42 | Full FLuc ctr 49
CC1=C(C(=O)N2CCCC(N3CCN(c4cccc(C(F)(F)F)c4)CC3)C2)OCCO1 (stereo not drawn)	none
CCN(CC)C(=O)CN1C(=O)/C(=C/c2ccccc2)SC1=S	Mdm2 MdmX PPI 63.3 | Mdm2-MdmX conf 45.2 | Full FLuc ctr inactive
CCOC(=O)[C@H]1[C@H]2COc3ccc(Br)cc3[C@@H]2N2C(=O)CN(CC3CCCO3)C(=O)[C@@]12C (stereo partly drawn)	none (no result: aSyn UTR inh)
Cc1nc2ccc(S(=O)(=O)NCC(=O)NCc3ccc(Cl)cc3)cc2s1	none
Cc1cccc2c1-c1sc(C(=O)NCCCN3CCC(C)CC3)cc1CO2	Mdm2 MdmX PPI 57.4 | Mdm2-MdmX conf inactive
Cc1cc(Nc2ccccc2)n(-c2nc3ccccc3[nH]2)n1	Mdm2 MdmX PPI 53 | Mdm2-MdmX conf inactive
CC(Nc1nc(N2CCCCC2)nc2ccccc12)c1ccccc1 (stereo not drawn)	Mdm2 MdmX PPI 54 (no result: CSC inhib) | Mdm2-MdmX conf 47 | Full FLuc ctr 73
CC(=O)c1ccc(N2CCN(C(=O)C3CCN(S(=O)(=O)c4ccc5c(c4)CC(C)N5C(C)=O)CC3)CC2)cc1 (stereo not drawn)	none
C/C(CCc1ccccc1)=N/NC(=O)C(=O)NCc1ccccc1	none
COc1ccc(CCn2c(NN)nc3c2c(=O)[nH]c(=O)n3C)cc1	Mdm2 MdmX PPI 57.5 | Mdm2-MdmX conf 50.2 | Full FLuc ctr 67.3
O=C(CCNC(=O)c1ccccc1Cl)NCC(c1ccco1)N1CCCC1 (stereo not drawn)	none
Cc1ccc(N2C(=O)c3ccccc3NC2(C(=O)O)c2ccccc2)cc1Cl (stereo not drawn)	none
CCCCn1nc(C(=O)N(C)C2CCCCC2)c2ccccc2c1=O	none (no result: aSyn UTR inh, CSC inhib)
CCOc1nc(N=C(N)N)nc2c(C)cccc12	Mdm2 MdmX PPI 56 | Mdm2-MdmX conf inactive
COc1ccc(OCc2nc(N)nc(Nc3ccccc3OC)n2)cc1	none
COc1ccc2oc(C(=O)NC(C)c3ccccn3)c(C)c2c1 (stereo not drawn)	none (no result: aSyn UTR inh, CSC inhib)
CCn1c2ccccc2c2cc(NC(=O)CSc3nnc(-c4ccccc4)o3)ccc21	none
Cc1ccc(C(=O)N2CCN(C)CC2)cc1[N+](=O)[O-]	none
COc1cc(-c2nc(-c3ccccc3)c(-c3cccs3)[nH]2)cc(OC)c1OC	Mdm2 MdmX PPI 76, CSC inhib 78 | Mdm2-MdmX conf 40 | Full FLuc ctr 100
CC(C)Cc1nc(C(N)=O)c2[nH]c(=O)n(-c3ccc(F)cc3)c2n1	none
CC(=O)c1ccc(N2CCN(C(=O)c3cc(-c4ccncc4)nc4ccc(Cl)cc34)CC2)cc1	Mdm2 MdmX PPI 62.9 | Mdm2-MdmX conf inactive
O=C(COC(=O)c1cc([N+](=O)[O-])ccc1N1CCOCC1)Nc1ccc(Cl)cn1	Mdm2 MdmX PPI 76.3, CSC inhib 86.1 | Mdm2-MdmX conf 58.0 | Full FLuc ctr 68.2
COc1ccc(CCNC(=O)C2CCC(=O)N(CC3CCCCC3)C2)cc1 (stereo not drawn)	none (no result: CSC inhib)
CC(=O)Nc1ccc(Nc2nc(-c3ccccc3)nc3ccccc23)cc1	none
Cc1cc(NC(=O)c2ccc(NC(=O)C3CC3)cc2)no1	none (no result: CSC inhib)
COc1ccc(C(=O)O/N=C(\N)Cc2ccc(Cl)c(Cl)c2)cc1OC	Mdm2 MdmX PPI 101 | Mdm2-MdmX conf 100 | Full FLuc ctr inactive
COc1cc(/C=C/C(=O)Nc2ccc(S(=O)(=O)Nc3onc(C)c3C)cc2)cc(OC)c1OC	none (no result: 697 NFkB inh, aSyn UTR inh, Mdm2 MdmX PPI, Jurkat NFkB inh, CSC inhib)
c1ccc(-n2ncc3c(N4CCCCC4)ncnc32)cc1	aSyn UTR inh 94, Mdm2 MdmX PPI 51 | Mdm2-MdmX conf 53 | Full FLuc ctr 160
c1cc(Nc2cccc3nccnc23)c2nccnc2c1	Mdm2 MdmX PPI 61.4 | Mdm2-MdmX conf 52.2 | Full FLuc ctr 89.8
N#Cc1c(NC(=O)CSc2nnc(-c3ccncc3)n2CC2CCCO2)sc2c1CCCC2 (stereo not drawn)	none
COC(=O)C1=C(C)N(Cc2ccccc2)C(=O)N[C@H]1c1cccc(C(F)(F)F)c1	none
OCc1nc2c(ccc3ccccc32)[nH]1	none
O=C(O)/C=C/c1ccc(S(=O)(=O)Nc2ccccc2C(=O)Nc2ccc(F)cc2)cc1	none
COc1ccc(CC(=O)Nc2cccc(-c3nnc(-c4ccc(C)cc4)o3)c2)cc1OC	Mdm2 MdmX PPI 72 | Mdm2-MdmX conf 75 | Full FLuc ctr 67
Cc1ccc(Nc2nc(-c3cccnc3)nc3ccccc23)cc1	Mdm2 MdmX PPI 63 | Mdm2-MdmX conf 57 | Full FLuc ctr 57
COc1cccc(C(=O)Nc2sc(C(C)C)cc2C(N)=O)c1OC	none
COc1ccc(CNCC(O)(c2ccccc2)c2ccc(Cl)cc2)cc1 (stereo not drawn)	Mdm2 MdmX PPI 50 | Mdm2-MdmX conf inactive
COc1cccc(-n2nnnc2S(C)(=O)=O)c1	Mdm2 MdmX PPI 79 | Mdm2-MdmX conf 100 | Full FLuc ctr inactive
O=C(NNC(=O)C1CCN(S(=O)(=O)c2ccccc2C(F)(F)F)CC1)c1ccccc1O	Mdm2 MdmX PPI 53 | Mdm2-MdmX conf 53 | Full FLuc ctr 51
